Several values for one entry are separate records, joined by “and”; a condition that tells them apart may be missing. Identical values can stand only once. Records with an inconclusive call do not appear. Activity calls are given as the source filed them. Calls follow the shape of the dose curve; as a rule, active = well fitted cell-killing curve with a large enough effect in the repeat runs; inconclusive = weak or mixed curves; inactive = flat fitted curve, though single readings scatter.
Assay: qHTS RealTime-Glo MT Cell Viability Assay in HepG2 cells - 8 hour (AID 1224873); also: nearly all actives have a fitted effect of over 55% in size
Settings: RealTime-Glo luminescence; series mostly up to 76.8 µM; viability change, negative = cytotoxic: at the top concentration
Description: National Center for Advancing Translational Sciences [NCATS]
NIH Chemical Genomics Center [NCGC]
U.S. Environmental Protection Agency [EPA]
National Institutes of Environmental Health Sciences [NIEHS]
National Toxicology Program [NTP]
U.S. Food and Drug Administration [FDA]
Measure of cell viability is critical in the cell-base assay. Analysis of cell viability is necessary for the characterization of cell responses to cytotoxic drugs and environmental stress. A RealTime-Glo MT Cell Viability Assay to monitor cell viability in real time of continues cell culture during 40 hours of compound treatment was used to screen Tox21 10K library compounds in HepG2 cells. The RealTime-Glo MT Cell Viability Assay is a nonlytic, homogeneous, bioluminescent method to measure cell viability in real time using a simple, plate-based method. The assay involves adding NanoLuc luciferase and a cell-permeant prosubstrate to cells in culture. Viable cells reduce the proprietary prosubstrate to generate a substrate for NanoLuc luciferase. This substrate diffuses from cells into the surrounding culture medium, where it is rapidly used by the NanoLuc Enzyme to produce a luminescent signal. The signal correlates with the number of viable cells, making the assay well suited for cytotoxicity studies.
Tox21 Assay Protocol Summary:
The mixture of HepG2 cell suspension and reagents were dispensed at 600cells/6 ul/well in 1536-well tissue culture treated black solid bottom plates using a Multidrop dispenser. After the assay plates were incubated at a 37 C/5% CO2 incubator for 5 hours, 23 nL of compounds dissolved in DMSO, positive and negative controls was transferred to the assay plate by a pintool work station. The plates were incubated at 37 C for 40 hours. The luminescence intensity were measured at 0h, 8h, 16h, 24h, 32h and 40h time points using ViewLux plate reader during compound treatment.
% is scaled to controls: 0 for no effect and ±100 for the full control effect; potency is read from the fitted curve at half-maximal effect.

| Structure (SMILES) | viability change, negative = cytotoxic | Potency |
| --- | --- | --- |
| Nc1ccccc1C(=O)OCC(O)CO (stereo not given) | 1.71% [at 35.3 µM] (inactive) |  |
| CCCCC1C(=O)NC(=O)N(C2CCCCC2)C1=O (stereo not given) | 0.645% [at 35.3 µM] (inactive) |  |
| CCCCNC(=O)OCC#CI |  | 15.4 µM (active) and 12.3 µM (active) |
| O=S(=O)(Cl)Cl | -4.91% (inactive) |  |
| C[C@H]1O[C@H](OC2[C@@H](O)[C@@H](O)C(O)[C@H](O)[C@H]2O)[C@@H](N)C[C@@H]1N=C(N)C(=O)O (stereo not given in full) | 3.08% (inactive) |  |
| CCCSP(=S)(OCC)Oc1ccc(SC)cc1 (stereo not given) | -13.6% (inactive) |  |
| CON(C)C(=O)Nc1ccc(Cl)cc1 | -2.05% (inactive) |  |
| COc1ccccc1N1CCNCC1 | 6.9% [at 35.3 µM] (inactive) |  |
| CC(Oc1cccc(Cl)c1)C(=O)O (stereo not given) | 1.34% (inactive) |  |
| CC(C)C1(C)N=C(c2ncccc2C(=O)O)NC1=O (stereo not given) | 7.69% (inactive) |  |
| Cc1cnc(C2=NC(C)(C(C)C)C(=O)N2)c(C(=O)O)c1 (stereo not given) | -0.596% (inactive) |  |
| CCCN(CCOc1c(Cl)cc(Cl)cc1Cl)C(=O)n1ccnc1 | -21.8% (inactive) |  |
| CCCCCCCCn1sccc1=O |  | 43.7 µM (active) and 16.2 µM (active) |
| COc1ccc(C(=O)c2c(C)n(CCN3CCOCC3)c3ccccc23)cc1 | -19.9% [at 35.3 µM] (inactive) |  |
| O=P(OCC(Br)CBr)(OCC(Br)CBr)OCC(Br)CBr (stereo not given) |  | inactive |
| COc1cc(CC#N)cc(OC)c1OC | 4.07% [at 35.3 µM] (inactive) |  |
| CCC(C)(C)O | 2.34% (inactive) |  |
| C[Si](Cn1cncn1)(c1ccc(F)cc1)c1ccc(F)cc1 | -16.4% (inactive) |  |
| CN(C)C(=O)Nc1cccc(OC(=O)NC(C)(C)C)c1 | 5.07% (inactive) |  |
| O=C(Cc1ccccc1)c1ccccc1 | -1.25% (inactive) |  |

| Structure (SMILES) | viability change, negative = cytotoxic | Potency |
| --- | --- | --- |
| C[N+]1(CCC(C(N)=O)(c2ccccc2)c2ccccc2)CCCCC1 | 0.691% [at 35.3 µM] (inactive) |  |
| OCC1CO1 (stereo not given) |  | inactive |
| CCCCCCCCCCCCN(C)C | -4.29% (inactive) |  |
| O=S(=O)(c1ccccc1)c1ccccc1 | 0.0679% (inactive) |  |
| C1CCNCC1 | -0.18% (inactive) |  |
| [Cl-].[Cl-].[Hg+2] |  | 48.8 µM (active) and 3.89 µM (active) |
| O=C1NC(=O)C(=O)C(=O)N1 | 2.84% (inactive) |  |
| CN1CC[C@]23c4c5ccc(O)c4O[C@H]2[C@@H](O)C=C[C@H]3[C@H]1C5 | -3.97% (inactive) |  |
| O=C(CCl)CCl |  | inactive |
| CCCCCBr | 0.135% (inactive) |  |
| O=CC=O | 4.65% (inactive) |  |
| Cc1cccc(C)c1NC1=NCCCS1 | -5.46% [at 35.3 µM] (inactive) |  |
| CCOc1cccc(C2(N3CCN(c4ccccc4)CC3)CCC(C)CC2)c1 (stereo not given) | 0.538% (inactive) |  |
| CC(C)CCCCCCCOC(=O)c1ccccc1C(=O)OCCCCCCCC(C)C | -7.06% (inactive) |  |
| C#C[C@]1(O)CC[C@H]2[C@@H]3CCC4=CC(=O)CCC4=C3C=C[C@@]21CC | -18.9% [at 35.3 µM] (inactive) |  |
| O=C(O)C(O)C(O)C(=O)O (stereo not given) | -0.493% (inactive) |  |
| COC1CC(=C(c2cccs2)c2cccs2)C[N+](C)(C)C1 (stereo not given) | 0.634% [at 35.3 µM] (inactive) |  |
| C[C@@H]1C[C@@H]([C@H](O)CC2CC(=O)NC(=O)C2)C(=O)[C@@H](C)C1 |  | inactive |
| CCOP(=O)(SC(C)CC)N1CCSC1=O (stereo not given) | 1.88% (inactive) |  |
| CCCCCCCCCCCCCCCl | 0.244% (inactive) |  |
